# About 1,000 (1.4%) of roughly 69,000 compounds showed an effect of 50% or more. This is one part of a sample in which strong results are shown more often than they occur.
# Test system: Leishmania donovani
# Assay: Leishmania intramacrophage assay
# Format: functional, organism-based
# Parameters: scale not given: in the data most compounds retested in dose-response had high values
smiles,measurement,setting,value
OC(CNCCc1nnc2ccccn12)c1ccc2c(c1)OCO2 (stereo not given),Percent Effect,"30.3 µM, […]",14.08%
CCn1c(CN2CCCC2)nnc1C1CCN(Cc2ccc(C)o2)CC1,Percent Effect,"30 µM, 30.03 µM",43.06%
CC[C@@]1(O)CCN(C(=O)CCSCc2ccc(F)cc2)C[C@H]1O,Percent Effect,"30.3 µM, […]",-8.433%
CCc1cnc(CN(C)C2CCN(CC3CCN(C(C)=O)CC3)C2)o1 (stereo not given),Percent Effect,"30.3 µM, […]",21.9%
CCc1cnc(CN(C)C2CCN(CC3CCC3)C2)o1 (stereo not given),Percent Effect,"30.3 µM, […]",50.08%
CCc1cnc(CN(C)C2CCN(CC3CCOCC3)C2)o1 (stereo not given),Percent Effect,"30.3 µM, […]",46.35%
CC1(C)CN(Cc2csc(CS(C)(=O)=O)n2)Cc2ccccc21,Percent Effect,"30.3 µM, […]",-3.043%
Cc1cccc(N2CCN(CCNC(=O)c3ccnn3C)CC2)c1,Percent Effect,"30 µM, 30.03 µM",32.04%
Fc1ccc(C(CNc2ccncn2)N2CCCC2)cc1 (stereo not given),Percent Effect,"30.3 µM, […]",64.07%
Fc1ccccc1C(CNc1ccncn1)N1CCCC1 (stereo not given),Percent Effect,"30.3 µM, […]",13.69%
Fc1ccc(C(CNc2ccncn2)N2CCCCC2)cc1 (stereo not given),Percent Effect,"30.3 µM, […]",33.33%
O=C(CCN1CCCCO1)NCc1cn2c(n1)SCC2,Percent Effect,"30.3 µM, […]",-7.597%
CC(CNC(=O)c1cnc[nH]1)Oc1ccc(Cl)cc1 (stereo not given),Percent Effect,"30.3 µM, […]",-8.982%
CS(=O)(=O)Cc1nc(CNc2ccc(F)c(F)c2)cs1,Percent Effect,"30.3 µM, […]",-2.721%
Cc1cc(C)n(CCCn2cncc2-c2ccc3c(c2)CC(C)N3C)n1.Cl (stereo not given),Percent Effect,"30.3 µM, […]",2.187%
Cc1noc(Cl)c1CC(=O)NCCOc1ccc(F)cc1F,Percent Effect,"30.3 µM, […]",8.93%
Cc1nonc1OCCNC(=O)COc1ccc(F)cc1F,Percent Effect,"30.3 µM, […]",56.45%
Cc1nonc1OCCNC(=O)COc1ccc(Cl)cc1Cl,Percent Effect,"30.3 µM, […]",19.12%
O=C(c1ccc(COc2ccc(Cl)cc2)o1)N1N=CCC1(O)C(F)(F)F (stereo not given),Percent Effect,"30.3 µM, […]",-74.85%
CCSCCC(C)N(C)C(=O)c1ccc(C)o1 (stereo not given),Percent Effect,"30.3 µM, […]",26.69%
Cn1ccnc1CN1CCc2c(COCC3CC3)nn(C)c2C1,Percent Effect,"30.3 µM, […]",17.02%
Cc1cc(CN2CC[C@@H]3[C@@H](CCC(=O)N3CCc3c[nH]cn3)C2)oc1C,Percent Effect,"30.3 µM, […]",21.24%
O=C(c1nnn(-c2ccccc2Cl)c1-c1ccccn1)N1CCSCC1,Percent Effect,"30.3 µM, […]",1.038%
COCC(=O)NC(C)c1sc(-c2ccccc2F)nc1C (stereo not given),Percent Effect,"30.3 µM, […]",18.86%
CCC(=O)NCC(=O)NC(C)c1sc(-c2ccccc2F)nc1C (stereo not given),Percent Effect,"30.3 µM, […]",52.49%
CC(=O)NCCC(=O)NC(C)c1sc(-c2ccccc2F)nc1C (stereo not given),Percent Effect,"30.3 µM, […]",-1.241%
CC(CNC(=O)Nc1cn[nH]c1)N1CCCC1 (stereo not given),Percent Effect,30 µM,4.879%
CC(=O)N(C)c1nc(CN2CCN(Cc3nccn3C)CC2)cs1,Percent Effect,"30.3 µM, […]",5.012%
O=S(=O)(c1c(Cl)nc2sccn12)N1CCCC2(CCNC2)C1 (stereo not given),Percent Effect,"30.3 µM, […]",49.51%
CN1CCCC2(CCN(S(=O)(=O)c3c(Cl)nc4sccn34)C2)C1=O (stereo not given),Percent Effect,"30.3 µM, […]",41%
O=S(=O)(c1c(Cl)nc2sccn12)N1CCC2(CCNCC2)C1,Percent Effect,"30.3 µM, […]",51.47%
CSCCc1n[nH]c2c1CN(S(=O)(=O)c1c(C)nn(C)c1C)CC2,Percent Effect,"30.3 µM, […]",-0.401%
CCCSc1ccccc1NC(=O)N1CCN(C(=O)c2ccc[nH]2)CC1,Percent Effect,"30.3 µM, […]",22.55%
c1coc(-c2nc3c(c(NCc4n[nH]c5c4CCC5)n2)CCNCC3)c1,Percent Effect,"30.3 µM, […]",1.11%
c1ccc(-c2nc3c(c(NCc4n[nH]c5c4CCC5)n2)CCNC3)cc1,Percent Effect,"30.3 µM, […]",100.2%
c1ccc(-c2nc3c(c(NCc4nnc5n4CCC5)n2)CCNC3)cc1,Percent Effect,"30.3 µM, […]",11%
Cc1ncsc1CN1CC(C)(C2CC2)CC1=O (stereo not given),Percent Effect,"30.3 µM, […]",-1.864%
CC(=O)N1CCC(C)(c2cc(C(=O)NCC(C)(C)C)nc(C)n2)CC1,Percent Effect,"30.3 µM, […]",-26.7%
Cc1n[nH]c2ncc(CNC3CCN(Cc4ccccn4)CC3)cc12.Cl,Percent Effect,"30.3 µM, […]",23.69%
Cc1[nH]c2ccc(CNC3CCN(Cc4ccccn4)CC3)cc2c1C,Percent Effect,"30.3 µM, […]",65.08%
Cc1cc(NC2CCN(Cc3ccccn3)CC2)n2nc(C)c(C)c2n1,Percent Effect,"30.3 µM, […]",27.06%
Cc1cc2nc(O)c(O)nc2cc1S(=O)(=O)NC1CC1,Percent Effect,"30.3 µM, […]",53.32%
Cc1cc2[nH]c(=O)c(=O)[nH]c2cc1S(=O)(=O)NC1CCCCC1,Percent Effect,"30.3 µM, […]",4.835%
Cc1cc2[nH]c(=O)c(=O)[nH]c2cc1S(=O)(=O)NC1CCC(C)CC1 (stereo not given),Percent Effect,"30.3 µM, […]",6.826%
O=C1CCCN1c1cccc(CNCc2nc(-c3ccco3)no2)c1,Percent Effect,"30.3 µM, […]",-19.6%
Cc1ccc2nc(CN(C)Cc3n[nH]c4c3CCCCC4)[nH]c2c1C,Percent Effect,"30.3 µM, […]",99.15%
Cc1ccc2[nH]c(CN(C)Cc3ccccc3C(=O)O)nc2c1,Percent Effect,"30.3 µM, […]",25.21%
CN(Cc1cc2n(n1)CCNC2)Cc1n[nH]c2c1CCCCC2,Percent Effect,"30.3 µM, […]",33.41%
Cc1ccc2[nH]c(CN(C)Cc3n[nH]c4c3CCC4)nc2c1,Percent Effect,"30.3 µM, […]",65.71%
Cc1ccc2nc(CN(C)Cc3[nH]nc4c3CCC4)[nH]c2c1C,Percent Effect,"30.3 µM, […]",40.9%
COc1nc2cc(C)ccc2cc1CN(C)Cc1n[nH]c2c1CCCC2,Percent Effect,"30.3 µM, […]",19.2%
CC(C)C(C(=O)N1CCN(c2ccncc2)CC1)n1cncn1 (stereo not given),Percent Effect,"30 µM, 30.03 µM",24.05%
CCOc1ccc(Cl)c(C(=O)N2CCCN(CC(N)=O)CC2)n1,Percent Effect,30 µM,-7.749%
N#Cc1cc2c(=O)n(CC(O)Cc3ccccc3)ccc2[nH]c1=O (stereo not given),Percent Effect,"30.3 µM, […]",33.38%
N#Cc1cc2c(=O)n(CC(O)C(F)(F)F)ccc2[nH]c1=O (stereo not given),Percent Effect,"30.3 µM, […]",28.06%
N#Cc1cc2c(=O)n(CC(O)c3cccc(O)c3)ccc2[nH]c1=O (stereo not given),Percent Effect,"30.3 µM, […]",52.32%
Cc1cnc(N2CCC3(CC(=O)N(Cc4csc(C)n4)C3)C2)nc1.O=C(O)C(F)(F)F (stereo not given),Percent Effect,"30.3 µM, […]",-11.16%
CN1CCOCC12CCN(Cc1ccoc1)CC2.O=C(O)C(F)(F)F.O=C(O)C(F)(F)F,Percent Effect,"30.3 µM, […]",10.68%
Cc1ccc(CN2CCOC3(CCN(CC4CCOC4)CC3)C2)cc1.O=C(O)C(F)(F)F.O=C(O)C(F)(F)F (stereo not given),Percent Effect,"30.3 µM, […]",54.23%
Cc1ccc(CN2CCC3(CC2)CCN(Cc2ccco2)CC3)cc1.O=C(O)C(F)(F)F.O=C(O)C(F)(F)F,Percent Effect,"30.3 µM, […]",86.21%
COCCC(=O)N1CCC2(CCN(Cc3ccc(C)cc3)CC2)C1.O=C(O)C(F)(F)F,Percent Effect,"30.3 µM, […]",52.88%
COCCC(=O)N1CCC2(CCN(Cc3cccc(F)c3)CC2)C1.O=C(O)C(F)(F)F,Percent Effect,"30.3 µM, […]",10.96%
O=C(O)C(F)(F)F.c1cnc(N2CCOC3(CCN(CC4CCOC4)CC3)C2)nc1 (stereo not given),Percent Effect,"30.3 µM, […]",38.06%
COCC(=O)N1CCC2(CCN(Cc3ccc(C)cc3)CC2)CC1.O=C(O)C(F)(F)F,Percent Effect,"30.3 µM, […]",16.03%
CC(=O)N1CCC12CCN(Cc1ccco1)CC2.O=C(O)C(F)(F)F,Percent Effect,"30.3 µM, […]",4.08%
COCCC(=O)N1CC2(CCN(Cc3cccc(Cl)c3)CC2)C1.O=C(O)C(F)(F)F,Percent Effect,"30 µM, 30.03 µM",20.28%
CN1CCNC(=O)C12CCN(Cc1ccco1)CC2.O=C(O)C(F)(F)F.O=C(O)C(F)(F)F,Percent Effect,"30.3 µM, […]",23.48%
Cc1ccc(CN2CCC3(CC2)CCN(Cc2ccoc2)CC3)cc1.O=C(O)C(F)(F)F.O=C(O)C(F)(F)F,Percent Effect,"30.3 µM, […]",75.99%
Cc1cc(C(=O)N2C[C@@H]3OCCN(CCN4CCCC4)[C@@H]3C2)c(C)o1.O=C(O)C(F)(F)F,Percent Effect,"30.3 µM, […]",6.684%
Cc1cc(C(=O)Nc2ccc3c(ccn3CCN3CCOCC3)c2)on1,Percent Effect,"30.3 µM, […]",-2.631%
CC(C)SCC(=O)N1CCc2c(nc(N(C)C)nc2N(C)C)C1,Percent Effect,"30 µM, 30.03 µM",7.439%
CC(C)C(C)(C#N)NC(=O)Cn1cc(C(N)=O)c(-c2ccccc2)n1 (stereo not given),Percent Effect,"30.3 µM, […]",-11.84%
CCOCC(=O)NCCn1ccc(-c2ccccn2)n1,Percent Effect,"30.3 µM, […]",14.51%
CCOc1ccc(Cl)cc1C(C(=O)O)N1CCOCC1 (stereo not given),Percent Effect,"30.3 µM, […]",26.6%
CC(Cn1cncc1-c1cnn(C2CCCCC2)c1)N1CCCCC1.Cl (stereo not given),Percent Effect,"30.3 µM, […]",20.46%
CC(O)CN1CCN(C(=O)CN(C)c2ccc(C#N)cn2)CC1 (stereo not given),Percent Effect,"30.3 µM, […]",-1.14%
Cc1ccc(CN2CCOC3(COCCN(Cc4ccncc4)C3)C2)o1.O=C(O)C(F)(F)F.O=C(O)C(F)(F)F.O=C(O)C(F)(F)F (stereo not given),Percent Effect,"30.3 µM, […]",5.942%
CS(=O)(=O)N1CCOCC2(CN(Cc3ccco3)CCO2)C1.O=C(O)C(F)(F)F (stereo not given),Percent Effect,"30 µM, 30.03 µM",-12.04%
Cn1ccnc1CN1CCC2(CC1)CCN(Cc1ccoc1)C2.O=C(O)C(F)(F)F.O=C(O)C(F)(F)F,Percent Effect,"30.3 µM, […]",10.21%
Cc1ccc(CN2CCCC3(CCN(Cc4ccoc4)CC3)C2)cc1.O=C(O)C(F)(F)F.O=C(O)C(F)(F)F,Percent Effect,"30.3 µM, […]",70.84%
O=C(O)C(F)(F)F.O=C(O)C(F)(F)F.c1cncc(-c2ccc3c(c2)CCC32CCN(Cc3ccco3)CC2)c1,Percent Effect,"30.3 µM, […]",59.2%
Cc1ccc(CN2CCC3(CCN(Cc4ccncc4)CC3)CC2)cc1,Percent Effect,"30.3 µM, […]",75.36%
O=C(O)C(F)(F)F.O=C(O)C(F)(F)F.O=C(O)C(F)(F)F.c1coc(CN2CCOC3(COCCN(Cc4ccncc4)C3)C2)c1 (stereo not given),Percent Effect,"30.3 µM, […]",52.19%
O=C(O)C(F)(F)F.O=C(O)C(F)(F)F.c1cncc(-c2ccc3c(c2)CCC32CCN(Cc3nccs3)CC2)c1,Percent Effect,"30.3 µM, […]",20.15%
CN(C)CC(=O)N1CCC2(CCc3cc(-c4cccnc4)ccc32)CC1.O=C(O)C(F)(F)F.O=C(O)C(F)(F)F,Percent Effect,"30.3 µM, […]",37.66%
Cc1ccc(CN2CCN(Cc3ccncc3)CC2=O)cc1,Percent Effect,"30.3 µM, […]",-11.56%
COCCC(=O)N1CC2(CCN(Cc3ccncc3)CC2)C1,Percent Effect,"30.3 µM, […]",34.97%
COCCN1CC[C@@H]2O[C@@H](COCC(=O)N3CCCC3)CC[C@@H]21.O=C(O)C(F)(F)F,Percent Effect,"30 µM, 30.03 µM",27.81%
CO[C@H]1CO[C@@]2(CCCN(C(=O)N(C)C)C2)C1,Percent Effect,"30.3 µM, […]",25.22%
O=C(NCCCn1nc2ccccn2c1=O)NCCC1CCC1,Percent Effect,"30.3 µM, […]",27.05%
CCNc1cc2c(nn1)CCN(C(=O)c1ccc3cc[nH]c3c1)C2,Percent Effect,"30 µM, 30.03 µM",18.46%
COc1cccc(-c2noc(-c3ccc(NCCCN)nc3)n2)c1OC,Percent Effect,"30.3 µM, […]",10.02%
CC(C)(CO)Nc1ccc(-c2nc(-c3ccccc3F)no2)cn1,Percent Effect,"30.3 µM, […]",-6.29%
CN(C)CCN(C)c1ccc(-c2nc(COc3ccccc3)no2)cn1,Percent Effect,"30.3 µM, […]",42.47%
COc1cccc(-c2noc(-c3ccc(NCCCO)nc3)n2)c1OC,Percent Effect,"30.3 µM, […]",59.5%
CN(C)CCNc1ccc(-c2nc(COc3ccccc3)no2)cn1,Percent Effect,"30.3 µM, […]",58.19%
CN(C)CCNc1ccc(-c2nc(-c3ccccc3F)no2)cn1,Percent Effect,"30.3 µM, […]",51.45%
CNCCNc1ccc(-c2nc(-c3cccc(OC)c3OC)no2)cn1,Percent Effect,"30.3 µM, […]",11.62%
CSCC[C@@H](CO)Nc1ccc(-c2nc(-c3ccccc3F)no2)cn1,Percent Effect,"30.3 µM, […]",-35.38%
OC[C@@H]1CCCN1c1ccc(-c2nc(COc3ccccc3)no2)cn1,Percent Effect,"30.3 µM, […]",-6.4%

# Source: ChEMBL document CHEMBL3988442, “University of Dundee, Small-Polar-MMV Screening Library” (2021)
